# Data from the supplement of paper PMC8728848.
# Many of the other results were omitted from the sample, so the strongest signals are more common in it than they were.
# B1: F17-L (Escherichia coli) (protein)
# chain: GPDDYVPSQIAVNTSTLPGVVIGPADAHTYPRVIGELAGTSNQYVFNGGAIALMRGKFTPALPKIGSITYTFHQGNSRDSSDFDIYDIGVSGLGIIIGMAGYWPATPLVPINSSGIYIDPVGANTNPNTYNGATASFGARLFVAFVATGRLPNGYITIPTRQLGTILLEAKRTSLNNKGLTAPVMLNGGRIQVQSQTHHHHHH
# How the values were obtained:
# Experiment in all cases: glycan array binding signal (z-score within array); higher = stronger binding
# Conditions in all cases: glycan notation: IUPAC condensed, linker removed
# [1] = molecular target: Fuc(a1-2)Gal(b1-3)GalNAc(b1-3)Gal
# Outline: (§1)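 Arrays were curated from the Consortium for Functional Glycomics database, 3228 in total, and kept only where the protein sequence was available. Binding is expressed as a within-array Z-score. This score was averaged across arrays of the same protein sequence at different concentrations or buffers and across linkers, and negative values can be read as non-binding.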
# [2] = molecular target: Fuc(a1-2)Gal(b1-3)GlcNAc(b1-3)Gal(b1-4)Glc
# Outline: as §1
# [3] = molecular target: Fuc(a1-2)Gal(b1-4)[Fuc(a1-3)]GlcNAc(b1-3)[Neu5Ac(a2-6)Gal(b1-4)GlcNAc(b1-6)]Gal(b1-4)Glc
# Outline: as §1
# [4] = molecular target: Fuc(a1-2)[Gal(a1-3)]Gal(b1-4)GlcNAc(b1-2)Man
# Outline: as §1
# [5] = molecular target: Fuc(a1-2)[GalNAc(a1-3)]Gal(b1-3)GalNAc(b1-3)Gal(a1-4)Gal(b1-4)Glc
# Outline: as §1
# [6] = molecular target: Fuc(a1-2)[GalNAc(a1-3)]Gal(b1-3)GlcNAc(b1-2)Man(a1-3)[Fuc(a1-2)[GalNAc(a1-3)]Gal(b1-3)GlcNAc(b1-2)Man(a1-6)]Man(b1-4)GlcNAc(b1-4)GlcNAc
# Outline: as §1
# [7] = molecular target: Fuc(a1-3)[Gal(b1-4)]GlcNAc(b1-2)Man(a1-3)[Fuc(a1-3)[Gal(b1-4)]GlcNAc(b1-2)Man(a1-6)]Man(b1-4)GlcNAc(b1-4)GlcNAc
# Outline: as §1
# [8] = molecular target: Gal(a1-3)Gal(b1-3)GlcNAc(b1-3)GalNAc
# Outline: as §1
# [9] = molecular target: Gal(a1-3)Gal(b1-3)[Fuc(a1-4)]GlcNAc(b1-2)Man(a1-3)[Gal(a1-3)Gal(b1-3)[Fuc(a1-4)]GlcNAc(b1-2)Man(a1-6)]Man(b1-4)GlcNAc(b1-4)GlcNAc
# Outline: as §1
# Gal(a1-3)GalNAc = molecular target: Gal(a1-3)GalNAc
# Outline: as §1
# Gal(a1-4)Gal(b1-4)GlcNAc = molecular target: Gal(a1-4)Gal(b1-4)GlcNAc
# Outline: as §1
# [10] = molecular target: Gal(a1-4)Gal(b1-4)GlcNAc(b1-2)Man(a1-3)[Gal(a1-4)Gal(b1-4)GlcNAc(b1-2)Man(a1-6)]Man(b1-4)GlcNAc(b1-4)GlcNAc
# Outline: as §1
# [11] = molecular target: Gal(a1-4)Gal(b1-4)GlcNAc(b1-3)Gal(b1-4)Glc
# Outline: as §1
# Gal(b1-2)Gal = molecular target: Gal(b1-2)Gal
# Outline: as §1
# [12] = molecular target: Gal(b1-3)GlcNAc(b1-3)Gal(b1-4)Glc
# Outline: as §1
# [13] = molecular target: Gal(b1-3)[Fuc(a1-4)]GlcNAc(b1-2)Man(a1-3)[Gal(b1-3)[Fuc(a1-4)]GlcNAc(b1-2)Man(a1-6)]Man(b1-4)GlcNAc(b1-4)[Fuc(a1-6)]GlcNAc
# Outline: as §1
# Gal(b1-4)Glc = molecular target: Gal(b1-4)Glc
# Outline: as §1
# [14] = molecular target: Gal(b1-4)GlcNAc(b1-2)[Gal(b1-4)GlcNAc(b1-4)]Man(a1-3)[Gal(b1-4)GlcNAc(b1-2)Man(a1-6)]Man(b1-4)GlcNAc(b1-4)GlcNAc
# Outline: as §1
# [15] = molecular target: Gal(b1-4)GlcNAc(b1-3)Gal(b1-4)Glc
# Outline: as §1
# [16] = molecular target: Gal(b1-4)GlcNAc(b1-3)Gal(b1-4)GlcNAc(b1-3)Gal(b1-4)GlcNAc(b1-2)Man(a1-3)[Gal(b1-4)GlcNAc(b1-3)Gal(b1-4)GlcNAc(b1-3)Gal(b1-4)GlcNAc(b1-2)Man(a1-6)]Man(b1-4)GlcNAc(b1-4)[Fuc(a1-6)]GlcNAc
# Outline: as §1
# [17] = molecular target: Gal(b1-4)GlcNAc(b1-3)GalNAc
# Outline: as §1
# [18] = molecular target: Gal(b1-4)GlcNAc(b1-6)Gal(b1-4)GlcNAc
# Outline: as §1
# Gal(b1-6)Gal = molecular target: Gal(b1-6)Gal
# Outline: as §1
# Gal4S(b1-4)GlcNAc = molecular target: Gal4S(b1-4)GlcNAc
# Outline: as §1
# GalNAc(b1-3)GalNAc = molecular target: GalNAc(b1-3)GalNAc
# Outline: as §1
# GlcA(b1-3)GlcNAc = molecular target: GlcA(b1-3)GlcNAc
# Outline: as §1
# [19] = molecular target: GlcNAc(a1-4)Gal(b1-4)GlcNAc(b1-3)Gal(b1-4)[Fuc(a1-3)]GlcNAc(b1-3)Gal(b1-4)[Fuc(a1-3)]GlcNAc
# Outline: as §1
# [20] = molecular target: GlcNAc(b1-3)Gal(b1-4)GlcNAc(b1-3)Gal(b1-4)GlcNAc(b1-2)Man(a1-3)[GlcNAc(b1-3)Gal(b1-4)GlcNAc(b1-3)Gal(b1-4)GlcNAc(b1-2)Man(a1-6)]Man(b1-4)GlcNAc(b1-4)GlcNAc
# Outline: as §1
# [21] = molecular target: GlcNAc(b1-3)Gal(b1-4)GlcNAc(b1-3)Gal(b1-4)GlcNAc(b1-3)Gal(b1-4)GlcNAc(b1-3)Gal(b1-4)GlcNAc(b1-2)[GlcNAc(b1-3)Gal(b1-4)GlcNAc(b1-3)Gal(b1-4)GlcNAc(b1-3)Gal(b1-4)GlcNAc(b1-3)Gal(b1-4)GlcNAc(b1-6)]Man(a1-6)[GlcNAc(b1-3)Gal(b1-4)GlcNAc(b1-3)Gal(b1-4)GlcNAc(b1-3)Gal(b1-4)GlcNAc(b1-3)Gal(b1-4)GlcNAc(b1-2)Man(a1-3)]Man(b1-4)GlcNAc(b1-4)[Fuc(a1-6)]GlcNAc
# Outline: as §1
# [22] = molecular target: GlcNAc(b1-3)[GlcNAc(b1-6)]Gal(b1-4)GlcNAc
# Outline: as §1
# [23] = molecular target: GlcNAc(b1-4)GlcNAc(b1-4)GlcNAc
# Outline: as §1
# [24] = molecular target: GlcNAc(b1-6)Gal(b1-4)GlcNAc
# Outline: as §1
# Kdn(a2-3)Gal(b1-4)Glc = molecular target: Kdn(a2-3)Gal(b1-4)Glc
# Outline: as §1
# [25] = molecular target: Man(a1-2)Man(a1-3)[Man(a1-2)Man(a1-6)]Man
# Outline: as §1
# MurNAc(b1-4)GlcNAc = molecular target: MurNAc(b1-4)GlcNAc
# Outline: as §1
# Neu5Ac(a2-3)Gal = molecular target: Neu5Ac(a2-3)Gal
# Outline: as §1
# [26] = molecular target: Neu5Ac(a2-3)Gal(b1-3)GlcNAc(b1-4)Gal(b1-4)Glc
# Outline: as §1
# [27] = molecular target: Neu5Ac(a2-3)Gal(b1-3)[Fuc(a1-4)]GlcNAc(b1-3)Gal(b1-4)[Fuc(a1-3)]GlcNAc
# Outline: as §1
# [28] = molecular target: Neu5Ac(a2-3)Gal(b1-3)[Neu5Ac(a2-6)]GlcNAc(b1-3)[Fuc(a1-3)[Gal(b1-4)]GlcNAc(b1-6)]Gal(b1-4)Glc
# Outline: as §1
# [29] = molecular target: Neu5Ac(a2-3)Gal(b1-3)]Neu5Ac(a2-3)Gal(b1-4)]GlcNAc
# Outline: as §1
# [30] = molecular target: Neu5Ac(a2-3)Gal(b1-4)GlcNAc(b1-3)Gal(b1-4)GlcNAc(b1-6)[Gal(b1-3)]GalNAc
# Outline: as §1
# [31] = molecular target: Neu5Ac(a2-3)Gal(b1-4)[Fuc(a1-3)]GlcNAc(b1-2)Man
# Outline: as §1
# [32] = molecular target: Neu5Ac(a2-3)Gal(b1-4)[Fuc(a1-3)]GlcNAc(b1-3)Gal(b1-4)[Fuc(a1-3)]GlcNAc(b1-3)Gal(b1-4)[Fuc(a1-3)]GlcNAc
# Outline: as §1
# [33] = molecular target: Neu5Ac(a2-3)Gal(b1-4)[Fuc(a1-3)]GlcNAc(b1-6)[Neu5Ac(a2-3)Gal(b1-3)]GalNAc
# Outline: as §1
# [34] = molecular target: Neu5Ac(a2-6)Gal(b1-4)GlcNAc(b1-2)Man
# Outline: as §1
# [35] = molecular target: Neu5Ac(a2-6)Gal(b1-4)GlcNAc(b1-3)Gal(b1-4)GlcNAc
# Outline: as §1
# [36] = molecular target: Neu5Ac(a2-6)Gal(b1-4)GlcNAc(b1-3)Gal(b1-4)GlcNAc(b1-3)[Neu5Ac(a2-6)Gal(b1-4)GlcNAc(b1-3)Gal(b1-4)GlcNAc(b1-6)]GalNAc
# Outline: as §1
# [37] = molecular target: Neu5Ac(a2-6)Gal(b1-4)GlcNAc(b1-3)Gal(b1-4)GlcNAc(b1-6)[Gal(b1-3)]GalNAc
# Outline: as §1
# [38] = molecular target: Neu5Ac9Ac(a2-6)Gal(b1-4)GlcNAc
# Outline: as §1
# [39] = molecular target: Neu5Gc(a2-8)Neu5Gc(a2-3)Gal(b1-4)GlcNAc(b1-3)Gal(b1-4)GlcNAc
# Outline: as §1
binder,measurement,setting,value
B1,glycan array binding signal (z-score),[1],-0.136
same,glycan array binding signal (z-score),[2],1.54
same,glycan array binding signal (z-score),[3],-0.136
same,glycan array binding signal (z-score),[4],0.196
same,glycan array binding signal (z-score),[5],0.104
same,glycan array binding signal (z-score),[6],-0.078
same,glycan array binding signal (z-score),[7],-0.072
same,glycan array binding signal (z-score),[8],-0.023
same,glycan array binding signal (z-score),[9],0.699
same,glycan array binding signal (z-score),Gal(a1-3)GalNAc,-0.118
same,glycan array binding signal (z-score),Gal(a1-4)Gal(b1-4)GlcNAc,1.8
same,glycan array binding signal (z-score),[10],22.9
same,glycan array binding signal (z-score),[11],2.92
same,glycan array binding signal (z-score),Gal(b1-2)Gal,-0.01
same,glycan array binding signal (z-score),[12],1.3
same,glycan array binding signal (z-score),[13],0.915
same,glycan array binding signal (z-score),Gal(b1-4)Glc,-0.096
same,glycan array binding signal (z-score),[14],-0.169
same,glycan array binding signal (z-score),[15],1.67
same,glycan array binding signal (z-score),[16],0.05
same,glycan array binding signal (z-score),[17],-0.12
same,glycan array binding signal (z-score),[18],-0.156
same,glycan array binding signal (z-score),Gal(b1-6)Gal,-0.146
same,glycan array binding signal (z-score),Gal4S(b1-4)GlcNAc,-0.113
same,glycan array binding signal (z-score),GalNAc(b1-3)GalNAc,-0.19
same,glycan array binding signal (z-score),GlcA(b1-3)GlcNAc,1
same,glycan array binding signal (z-score),[19],-0.101
same,glycan array binding signal (z-score),[20],0.024
same,glycan array binding signal (z-score),[21],0.006
same,glycan array binding signal (z-score),[22],-0.228
same,glycan array binding signal (z-score),[23],-0.131
same,glycan array binding signal (z-score),[24],0.019
same,glycan array binding signal (z-score),Kdn(a2-3)Gal(b1-4)Glc,-0.136
same,glycan array binding signal (z-score),[25],-0.153
same,glycan array binding signal (z-score),MurNAc(b1-4)GlcNAc,4.16
same,glycan array binding signal (z-score),Neu5Ac(a2-3)Gal,-0.099
same,glycan array binding signal (z-score),[26],-0.075
same,glycan array binding signal (z-score),[27],0.865
same,glycan array binding signal (z-score),[28],-0.114
same,glycan array binding signal (z-score),[29],0.01
same,glycan array binding signal (z-score),[30],-0.139
same,glycan array binding signal (z-score),[31],-0.12
same,glycan array binding signal (z-score),[32],-0.119
same,glycan array binding signal (z-score),[33],-0.152
same,glycan array binding signal (z-score),[34],-0.134
same,glycan array binding signal (z-score),[35],-0.069
same,glycan array binding signal (z-score),[36],-0.014
same,glycan array binding signal (z-score),[37],-0.112
same,glycan array binding signal (z-score),[38],-0.133
same,glycan array binding signal (z-score),[39],-0.129
